# Hit rate of the full screen: of about 66,000 compounds, about 960 (1.5%) showed an effect of 50% or more. Shown is part of a subset that was picked to be rich in strong results.
# Test system: Trypanosoma brucei
# Assay: Trypanosoma brucei 72 hour study
# Format: functional, organism-based
# Design: scale not given: in the data most compounds retested in dose-response had high values
smiles,measurement,setting,value
Cc1ccsc1CN1CCC(n2cc(C(O)c3ccccc3)nn2)CC1 (stereo not given),Percent Effect,"30.3 µM, […]",-15.95%
c1ccc(N2CCC(c3ccncc3)CC2)cc1,Percent Effect,"30.3 µM, […]",0.5256%
Cc1c(C)n(-c2ccccn2)c2nc3c(c(N)c12)CCCCC3,Percent Effect,"30 µM, 30.03 µM",-26.49%
CCC1c2ccc(C)n2CCN1C(=O)Cn1cnc2sc(C)cc2c1=O (stereo not given),Percent Effect,"30.3 µM, […]",55.61%
O=C(NCC1CCCO1)N1CCN(Cc2ccc3c(c2)CCO3)CC1 (stereo not given),Percent Effect,"30.3 µM, […]",17.02%
Cn1cc(CN2CCC(F)(F)C3(CCN(c4cccc(F)c4)C3)C2)cn1 (stereo not given),Percent Effect,"30.3 µM, […]",99.39%
Cc1cc(C)n(CC2CN(c3nnc(C)c(C)c3C#N)CCO2)n1 (stereo not given),Percent Effect,"30.3 µM, […]",5.324%
O[C@@H]1CN(c2cnc3ccccc3n2)CC[C@H]1c1ccc2c(c1)OCO2,Percent Effect,"30 µM, 30.03 µM",-17.33%
NC[C@H]1CC[C@H](C(NC(=O)CC2CCCC2)c2ccccn2)CC1 (stereo not given in full),Percent Effect,"30.3 µM, […]",-41.17%
CCC1(CO)CCCN(Cc2nccn2Cc2ccccc2)C1 (stereo not given),Percent Effect,"30 µM, 30.03 µM",-5.033%
Cl.c1cnc2c(c1)cc([C@@H]1CCCO1)n2CCN1CCOCC1,Percent Effect,"30.3 µM, […]",-1.684%
CCc1ncc2c(n1)CN(Cc1cccc3c1OCCO3)CC2,Percent Effect,"30 µM, 30.03 µM",-15.38%
Cc1ccc(-n2cc(CN3CCOCC(CN(C)C)C3)cn2)cc1C (stereo not given),Percent Effect,"30.3 µM, […]",98.04%
CO[C@H]1CN(C(C)C)C[C@@H]1NC(=O)Nc1cccc(SC)c1,Percent Effect,"30 µM, 30.03 µM",-47.34%
NC(=O)NCC1CCCCN1C(=O)c1cc(F)cc(F)c1 (stereo not given),Percent Effect,"30.3 µM, […]",-17.02%
CC(C)CC1CC(=O)Nc2c1cnn2Cc1ccco1 (stereo not given),Percent Effect,"30 µM, 30.03 µM",-10.02%
Cc1oncc1C(=O)N1CC2CC1(C(=O)N(C)C)C2,Percent Effect,"30.3 µM, […]",-15.18%
Cc1occc1C(=O)N1CCC2(CC1)CC(OCc1ccccn1)CO2.O=C(O)C(F)(F)F (stereo not given),Percent Effect,"30.3 µM, […]",-782.3%
Cc1ccc(C2COCCN2C(=O)c2cccc(N(C)C)c2)o1 (stereo not given),Percent Effect,"30 µM, 30.03 µM",50.27%
O=C(O)C(F)(F)F.O=C(c1cscn1)N1CC[C@@H]2[C@@H]1CCN2CC1CCOC1 (stereo not given in full),Percent Effect,"30.3 µM, […]",-46.23%
O=C(CO)N1CCC(CCc2ccnc(Nc3cnccn3)c2)CC1,Percent Effect,"30.3 µM, […]",12.44%
CN(C)C[C@]12COC[C@H]1CN(Cc1ccc3c(c1)OCO3)C2.O=C(O)C(F)(F)F.O=C(O)C(F)(F)F,Percent Effect,"30.3 µM, […]",5.402%
O=C(C1CCCC1)N1C[C@@H]2CCN(c3cnccn3)C[C@@H]2C1.O=C(O)C(F)(F)F,Percent Effect,"30.3 µM, […]",-13.6%
CCNC(=O)NC[C@H]1COCc2nc3cc(OC)ccc3n21,Percent Effect,"30 µM, 30.03 µM",86.68%
COc1cc(C(=O)N2C[C@H]3CC[C@@H]2CN(Cc2cscn2)C3)ccn1,Percent Effect,"30 µM, 30.03 µM",1.07%
CC1=N[C@@]2(CC[C@@H]3CN(Cc4ccccc4F)C[C@@H]32)C(=O)N1CC1CC1.O=C(O)C(F)(F)F,Percent Effect,"30 µM, 30.03 µM",55.44%
Cc1noc([C@@]23CCO[C@@H]2CCN(Cc2scnc2C)C3)n1.O=C(O)C(F)(F)F,Percent Effect,"30.3 µM, […]",7.313%
Cc1cnc(CN(Cc2ccc(Cl)s2)C2CCN(C)C2)o1 (stereo not given),Percent Effect,"30 µM, 30.03 µM",-5.686%
CC(=O)Nc1ccc(CCC2(NC(=O)C3CC3)CCCCC2)cn1,Percent Effect,"30.3 µM, […]",1.37%
Cc1cc(-c2cnc(NCc3ccncc3)nc2C(C)C)on1,Percent Effect,"30.3 µM, […]",23.52%
Cc1nnc(NC(=O)c2cc(S(=O)(=O)N3CCSCC3)c[nH]2)s1,Percent Effect,"30 µM, 30.03 µM",37.66%
CCOc1ncccc1CNC(=O)Nc1ccc(N(C)C)nc1,Percent Effect,"30.3 µM, […]",-10.18%
CCCNc1cc(-c2c[nH]nc2C2CCN(C(=O)C3CCC3)C2)ccn1 (stereo not given),Percent Effect,"30.3 µM, […]",99.71%
CN(C)CCNC(=O)C1Cc2nc(-c3ccsc3)sc2N1CC1CC1.O=C(O)C(F)(F)F (stereo not given),Percent Effect,"30.3 µM, […]",5.041%
CCn1nc(C)c(-c2cncn2CCN(C)C2CCCC2)c1C.Cl,Percent Effect,"30.3 µM, […]",-4.685%
CN(C)S(=O)(=O)N1CCC(c2n[nH]cc2-c2ccnc(N)c2)C1 (stereo not given),Percent Effect,"30.3 µM, […]",-8.179%
CN(Cc1ccco1)Cc1cncc2c1CCN(c1ncccn1)C2.Cl.Cl,Percent Effect,"30 µM, 30.03 µM",54.64%
O=C(c1c(O)cc(F)cc1F)N1CCc2cnccc21,Percent Effect,"30 µM, 30.03 µM",-42.5%
O=C(O)C(F)(F)F.O=C(O)C(F)(F)F.O=C(c1ccncc1)N1CC2(CCNCC2)c2cc(Cl)ccc21,Percent Effect,"30.3 µM, […]",-51.23%
Cc1csc2c(N3CCNC(C(=O)N4CCCC4)C3)ncnc12 (stereo not given),Percent Effect,"30 µM, 30.03 µM",24.45%
O=C(O)C(F)(F)F.O=C1C[C@H]2[C@@H](CCN2C(=O)Cc2cccs2)N1Cc1ccncc1,Percent Effect,"30.3 µM, […]",-0.2658%
CCOc1ccc([C@@H]2N[C@H](c3nccs3)Cc3ccsc32)cc1OC,Percent Effect,"30.3 µM, […]",10.72%
CNC(=O)CC1CCN(Cc2nc(-c3ccc(SC)cc3)oc2C)CC1,Percent Effect,"30.3 µM, […]",15.19%
c1cc(-c2n[nH]c(CNc3nnc(C4CC4)o3)n2)ccn1,Percent Effect,"30.3 µM, […]",0.7676%
COCC(=O)N1CCC2(CC1)CN(c1ncccn1)CCO2,Percent Effect,"30.3 µM, […]",-22.4%
Cc1cccnc1NC(=O)C(C)Cn1nc(C(F)(F)F)cc1C (stereo not given),Percent Effect,"30 µM, 30.03 µM",53.66%
Cc1nc(CN2CCCC(N(C)CC3CCCC3)C2)no1 (stereo not given),Percent Effect,"30.3 µM, […]",-21.28%
O=C(O)CCn1ccc2c(nnc3c(-c4ccc(F)cc4)cnn32)c1=O,Percent Effect,"30 µM, 30.03 µM",-41.42%
Cc1nc(NCc2ccc(F)cc2)cc(C2CCCN2)n1.Cl (stereo not given),Percent Effect,"30.3 µM, […]",-9.094%
CCc1nnsc1C(=O)N1CCCC(n2ccnc2C(C)C)C1 (stereo not given),Percent Effect,"30.3 µM, […]",-10.58%
COc1ccc(F)c(-c2ncccc2C(=O)N2C[C@H]3CC[C@@H]2C3)c1,Percent Effect,"30 µM, 30.03 µM",-6.323%
Cc1cccc2nc(-c3nc4c([nH]3)CCCNC4=O)cn12,Percent Effect,"30 µM, 30.03 µM",66.46%
O=C(c1cc2ccccc2[nH]1)N1CCC(Nc2cccnn2)CC1,Percent Effect,"30.3 µM, […]",-25.8%
CC(CC(=O)N1CCN(c2cnccn2)CC1)c1ccc(F)cc1 (stereo not given),Percent Effect,"30 µM, 30.03 µM",-67.22%
COC1COC2(CCN(C(=O)c3ccccc3F)CC2)C1 (stereo not given),Percent Effect,"30.3 µM, […]",-57.28%
CCOC(=O)N1CCc2ccccc2C12CCNCC2.Cl,Percent Effect,"30.3 µM, […]",-45.47%
CN1CCC2(CC1)CN(C(=O)c1cnccn1)Cc1ccccc12.O=C(O)C(F)(F)F,Percent Effect,"30 µM, 30.03 µM",-7.96%
CCN1C[C@@H]2[C@@H](OC)CCN(S(=O)(=O)c3ccccc3F)[C@@H]2C1.O=C(O)C(F)(F)F,Percent Effect,"30 µM, 30.03 µM",30.94%
CC(c1cn2ncsc2n1)N1Cc2ncccc2C1=O (stereo not given),Percent Effect,"30.3 µM, […]",6.941%
COc1ccc2c(c1)c(-c1nc(N(C)C)ncc1CN)cn2C,Percent Effect,"30.3 µM, […]",100.6%
Cc1ccc(CN2CCC3(CC2)CC(CC(=O)NC(C)C)CO3)s1.O=C(O)C(F)(F)F (stereo not given),Percent Effect,"30.3 µM, […]",-52.98%
O=C(C1CCOCC1)N1C[C@H]2C[C@H](OCc3ccccc3)C[C@H]2C1,Percent Effect,"30.3 µM, […]",32.35%
CN(C)CCOCC1CN(Cc2ccsc2)Cc2nnn(C)c21.O=C(O)C(F)(F)F.O=C(O)C(F)(F)F (stereo not given),Percent Effect,"30.3 µM, […]",-20.25%
Cc1nccn1C1CCCN(C(=O)c2ccc(N(C)C)nn2)C1 (stereo not given),Percent Effect,"30.3 µM, […]",-14.31%
CN(C)c1ccc(C(=O)N2CCCC(n3cccn3)C2)cn1 (stereo not given),Percent Effect,"30.3 µM, […]",-20.71%
Cc1nccn1C1CCCN(C(=O)c2ccc(N(C)C)nc2)C1 (stereo not given),Percent Effect,"30 µM, 30.03 µM",59.27%
Cc1nc(C)n(C2CCCN(C(=O)c3ccc(NC4CC4)nc3)C2)n1 (stereo not given),Percent Effect,"30 µM, 30.03 µM",56.19%
Cc1nc(C)n(C2CCCN(C(=O)c3ccc(O)nc3)C2)n1 (stereo not given),Percent Effect,10 µM,-79.94%
Cc1cc(C)n(C2CCCN(C(=O)c3ccc(NC4CC4)nc3)C2)n1 (stereo not given),Percent Effect,"30 µM, 30.03 µM",3.181%
c1cc(-c2cscn2)cc(N2CCC(NCCc3cccs3)CC2)c1,Percent Effect,"30.3 µM, […]",64.97%
CN(Cc1nccs1)C1CCN(c2cccc(-c3cscn3)c2)CC1,Percent Effect,"30.3 µM, […]",-33.72%
c1ccc(-c2cccc(N3CCC(NCCc4cscn4)CC3)c2)cc1,Percent Effect,"30.3 µM, […]",99.95%
CN(C)CCCN(C)C1CCN(c2cccc(-c3cscn3)c2)CC1,Percent Effect,"30.3 µM, […]",17.15%
O=C1CCCN1c1cccc(N2CCC(NCCc3cscn3)CC2)c1,Percent Effect,"30.3 µM, […]",6.374%
CC(C)CC(C)NC1CCN(c2cccc(-c3cscn3)c2)CC1 (stereo not given),Percent Effect,"30 µM, 30.03 µM",-3.57%
CC1(c2ccc(Br)cc2)CC(=O)N(CC(N)=O)C1=O (stereo not given),Percent Effect,"30.3 µM, […]",-17.28%
Cn1cc(C(=O)CC2CCCN2C(=O)c2cccc3ncccc23)cn1 (stereo not given),Percent Effect,"30.3 µM, […]",-17.51%
Cc1ccc(C(=O)NCCC2CN(C3CCCC3)CCO2)c(C)c1 (stereo not given),Percent Effect,"30 µM, 30.03 µM",0.3212%
O=C(c1cc2c(Cl)cccc2[nH]1)N1CCN(CCc2ccccn2)CC1,Percent Effect,"30 µM, 30.03 µM",6.57%
CCOC(=O)c1ccc(S(=O)(=O)NCc2cccnc2N(C)C)cc1,Percent Effect,10 µM,-42.9%
Cc1ccc(CCC(=O)N(C)CCN2CCOCC2)c(C)c1,Percent Effect,"30 µM, 30.03 µM",15.97%
CCOc1ccc(CN2CCN(C(=O)c3cc(C4CC4)[nH]n3)CC2)cc1,Percent Effect,"30.3 µM, […]",-13.15%
same,Percent Effect,"10 mM, 10 mM as filed; unlikely as a test dose",-41.12%
Cl.Cn1nc(C2CCCN(Cc3ccc(F)cc3)C2)c2nccnc21 (stereo not given),Percent Effect,"30.3 µM, […]",4.536%
CC(=O)Nc1ccc(CN2CCCC(c3cc4ncccc4[nH]3)C2)cc1 (stereo not given),Percent Effect,"30.3 µM, […]",8.67%
CCOc1nnc(CN2CCCC(c3nc4ccccc4[nH]3)C2)s1 (stereo not given),Percent Effect,"30 µM, 30.03 µM",-9.691%
CCOc1ccc(CN2CCCC(c3cc4ncccc4[nH]3)C2)cc1 (stereo not given),Percent Effect,"30.3 µM, […]",100.2%
Fc1ccc(CN2CCCC(c3cc4ncccc4[nH]3)C2)cc1 (stereo not given),Percent Effect,"30.3 µM, […]",55.67%
O=S(=O)(C1CC1)N1Cc2nccn2CC(Cn2cncn2)C1 (stereo not given),Percent Effect,"30.3 µM, […]",-41.46%
CC1c2ncc(CN3CCN(C)CC3)n2CCN1Cc1ccc(F)cc1.O=C(O)C(F)(F)F.O=C(O)C(F)(F)F.O=C(O)C(F)(F)F (stereo not given),Percent Effect,"30.3 µM, […]",-44.2%
CN(Cc1ccco1)[C@@H]1CN(C(=O)c2cnccn2)C[C@@H]2CCCO[C@@H]21.O=C(O)C(F)(F)F,Percent Effect,"30 µM, 30.03 µM",-17.24%
COc1cc(N2CCC3(CCN(Cc4csc(C)n4)C3=O)C2)ncn1.O=C(O)C(F)(F)F (stereo not given),Percent Effect,"30.3 µM, […]",-84.03%
COCC1COCCC12CCN(S(=O)(=O)c1cccnc1)CC2.O=C(O)C(F)(F)F (stereo not given),Percent Effect,"30.3 µM, […]",-13.71%
O=C(COc1ccc2c(c1)CCC2)NS(=O)(=O)c1cccnc1,Percent Effect,10 µM,-70.49%
Cc1ccc(N2CC[C@@H]3[C@@H]2CCN3C(=O)Cc2ccccc2)nn1.O=C(O)C(F)(F)F,Percent Effect,"30.3 µM, […]",-46.46%
